Viability and Potency data for 23 molecules are collected here from PubChem BioAssay (NCATS).

Records with an inconclusive call do not appear. Values without a mark were called inactive. Calls of active or inactive are those of the source. Calls follow the shape of the dose curve; as a rule, active = well fitted inhibition curve with a large enough effect; inconclusive = small, poorly fitted or top-dose-only effect; inactive = no such curve, though single readings can be large or run the other way.
Potency is read from the fitted curve at half-maximal effect.

A short description of the assay: BET inhibitor-based combinations targeting novel dependencies in MECOM-rearranged (r) AML: SET-2 cell line (AID 2202231). Also: nearly all actives have a fitted effect of over 35% in size.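 As to Viability: plate controls were DMSO treated cells for no effect and wells without cells for full effect.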 As to conditions: SET-2 AML cells viability, CellTiter-Glo luminescence, 48 h; viability: stronger effect = lower value, series mostly up to about 46 µM. Summed up: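 Luminescent ATP readout (CellTiter-Glo) after 48 hr drug exposure gives viability. Curves span 11 concentrations and are normalized to DMSO and empty wells. Activity is reported as area under the curve and its Z-transform within each cell line.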
A general note: ATP-based viability assays read luminescence as a measure of living cells.
Broadly, the viability is a read-out of living cells in per cent, often relative to untreated cells. With `COc1ccc(CCN(C)CCCC(C#N)(c2ccc(OC)c(OC)c2)C(C)C)cc1OC` (stereo not drawn), the viability was 94.7%.
Take `Cc1cc(C)c(/C=C2\C(=O)Nc3ccccc32)[nH]1`: the viability was 96.4%.
Consider `Cc1cc(Cl)ccc1OCCCC(=O)NO`, for which the Potency is 1.32 µM (active).
Turning to `NCCc1ccc(O)c(O)c1`, the viability was 112%.
Still for that read-out and setting: for `O=C1CCC(N2C(=O)c3ccccc3C2=O)C(=O)N1` (stereo not drawn) the value was 112%; for `CC(C)Cc1ccc(C(C)C(=O)O)cc1` (stereo not drawn), 111%; for `OC(CCN1CCCCC1)(c1ccccc1)C1CC2C=CC1C2` (stereo not drawn), 97.6%.
On to `CS(=O)(=O)Nc1ccc([N+](=O)[O-])cc1Oc1ccccc1`, for which the viability was 107%.
On to `Nc1nc2c(ncn2COCCO)c(=O)[nH]1`, for which the viability was 125%.
On the same count and under the same terms, the figure for `Nc1c2c(nc3ccccc13)CCCC2` is 102%; for `NC12CC3CC(CC(C3)C1)C2` it is 106%.
In the case of `CC1COc2c(N3CCN(C)CC3)c(F)cc3c(=O)c(C(=O)O)cn1c23` (stereo not drawn), the viability was 102%.
Same read-out and setting: the figure for `CCN1CCCC1CNC(=O)c1cc(S(=O)(=O)CC)c(N)cc1OC` (stereo not drawn) is 122%; for `Cc1ccc(N(CC2=NCCN2)c2cccc(O)c2)cc1` it is 97.5%; for `CC(C[N+](C)(C)C)OC(N)=O` (stereo not drawn) it is 116%.
In the case of `CC(C)(Oc1ccc(C2CC2(Cl)Cl)cc1)C(=O)O` (stereo not drawn), the viability is 114%.
`NC(=O)c1ncn([C@@H]2O[C@H](CO)[C@@H](O)[C@H]2O)n1`: the Potency is 20.9 µM (active).
The same measure, in the same setting: the figure for `CN1CCC(=C2c3ccccc3C=Cc3ccccc32)CC1` is 13.2 µM (active).
`CN[C@H](CC(C)C)C(=O)N[C@H]1C(=O)N[C@@H](CC(N)=O)C(=O)N[C@H]2C(=O)N[C@H]3C(=O)N[C@H](C(=O)N[C@H](C(=O)O)c4cc(O)cc(O)c4-c4cc3ccc4O)[C@H](O)c3ccc(c(Cl)c3)Oc3cc2cc(c3O[C@@H]2O[C@H](CO)[C@@H](O)[C@H](O)[C@H]2O[C@H]2C[C@](C)(N)[C@H](O)[C@H](C)O2)Oc2ccc(cc2Cl)[C@H]1O`: the viability is 117%.
`O=c1c(-c2ccc(O)cc2)coc2cc(O)cc(O)c12`: the Potency is 42.8 µM (active).
Regarding `O=C(CCc1ccc(O)cc1)c1c(O)cc(O)cc1O`, the viability is 105%.
As for `NCCCCNCCCN`, the Potency was 18.6 µM (active).
As to `C1COC(NC(C2CC2)C2CC2)=N1`, the viability was 117%.
